Inconclusive results are not listed. The source made the active and inactive calls. Calls follow the shape of the dose curve; as a rule, active = well fitted curve in the direction sought with a large enough effect; inconclusive = small, poorly fitted or top-dose-only effect, or another doubt; inactive = no such curve, though single readings can be large; an effect the other way counts as inactive or inconclusive.
Columns and labels:
[1] = molecular target: Phospholipid hydroperoxide glutathione peroxidase GPX4 (Homo sapiens) (UniProt P36969); assay: Primary qHTS Assay for Inhibitors of Recombinant Selenoprotein Glutathione Peroxidase 4 (GPX4) (AID 1845192); conditions: recombinant GPX4, GR-coupled NADPH fluorescence, 15 min; series mostly up to 50 µM; also: nearly all actives have a fitted effect of over 65% in size
How it was run: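 NADPH consumption followed by fluorescence at 340/450 nm, t=0 and after 15 min at room temperature. Reaction started with cumene hydroperoxide (0.5 mM final) after 30 min compound–GPX4 preincubation; final 200 nM GPX4, 100 nM GR, 1 mM GSH, 0.5 mM NADPH.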

[2] = molecular target: Luciferin 4-monooxygenase (Photinus pyralis) (UniProt P08659); assay: Primary firefly luciferase (FLuc) qHTS assay for identification of artifact compounds. (AID 1845220); conditions: purified firefly luciferase, luminescence, 5 min; series mostly up to 54.1 µM; also: nearly all actives have a fitted effect of over 60% in size
How it was run: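 Compounds sat 15 min at room temperature with 10 uM luciferin and 10 uM ATP (pH 7.6 Tris acetate). Firefly luciferase (10 nM final) was then added, and luminescence was read 5 min later. Data normalized to no-enzyme and DMSO controls were Hill-fitted.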

[3] = Primary fluorescence-based thiol-reactive (MSTI) qHTS assay for identification of artifact compounds. (AID 1845221); conditions: MSTI thiol-reactivity probe, 1 h; series mostly up to 53.8 µM;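 also: thiol-reactive compounds lower the probe fluorescence signal; nearly all actives have a fitted effect of over 65% in size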
How it was run: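 Compounds were incubated 1 h at room temperature in the dark with the MSTI probe (4 uM) in PBS pH 7.4, 2% DMSO. Signals were normalized between Acetyl-MSTI and MSTI.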

[4] = test system: Nanoluciferase (engineered Oplophorus gracilirostris luciferase); assay: Primary Nanoluciferase (NLuc) qHTS assay for identification of artifact compounds. (AID 1845222); conditions: NLuc-conditioned medium, Nano-Glo luminescence, 5 min; series mostly up to 54.1 µM
How it was run: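 Luminescence from secreted NLuc (filtered, 1:55-diluted S16 cell medium) read 5 min after Nano-Glo substrate; compounds preincubated 15 min, RT. Hill fits of inhibition normalized to DMSO and no-enzyme.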

[5] = Primary redox qHTS assay for identification of artifact compounds. (AID 1845223); conditions: Amplex Red/HRP redox cycling with DTT, fluorescence; series mostly up to 53.8 µM
How it was run: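 Redox-cycling detection via DTT (250 uM final) oxidation coupled to Amplex Red (25 uM)/HRP (250 mU/mL) in HBSS. 15 min preincubation plus 30 min after DTT, room temperature. Ex/Em 525/598 nm; 4-parameter Hill fit against DMSO and 10 uM DA3003.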

Measured: Potency

Chain of Phospholipid hydroperoxide glutathione peroxidase GPX4 (Homo sapiens) (P36969 whole entry, looked up): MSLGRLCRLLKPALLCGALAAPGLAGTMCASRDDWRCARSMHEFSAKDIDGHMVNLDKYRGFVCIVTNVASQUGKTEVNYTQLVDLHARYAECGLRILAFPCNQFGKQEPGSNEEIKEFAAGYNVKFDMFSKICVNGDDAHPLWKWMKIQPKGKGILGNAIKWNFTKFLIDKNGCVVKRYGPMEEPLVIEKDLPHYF

Cc1sc2c(c1C)C(c1ccc(Cl)cc1)=N[C@@H](CC(=O)Nc1ccc(OCCOCCOCCOCCNc3cccc4c3C(=O)N(C3CCC(=O)NC3=O)C4=O)cc1)c1nnc(C)n1-2 (stereo partly drawn)
inactive: [1] | [2] | [3] | [4]

CC#CCn1c(N2CCCC(N)C2)nc2c1c(=O)n(Cc1nc(C)c3ccccc3n1)c(=O)n2C (stereo not drawn)
inactive: [1] | [2] | [3] | [4]

Cc1cc(OCCCS(C)(=O)=O)cc(C)c1-c1cccc(COc2ccc3c(c2)OCC3CC(=O)O)c1 (stereo not drawn)
inactive: [1] | [2] | [3] | [4] | [5]

From PubChem BioAssay (NCATS)
